FLuc modulator = qHTS profiling assay for firefly luciferase inhibitor/activator using purifed enzyme and Km concentrations of substrates (counterscreen for miR-21 project); Luciferin 4-monooxygenase (Photinus pyralis), P08659; Potency, µM (series often up to 57.5 µM), most hits filed as inhibitors; AID 588342, 2011; actives 6.9% (n = 360,000); purified FLuc, Km substrates, luminescence inhibition; also: nearly all actives have a fitted effect of over 55% in size
Target sequence (P08659 whole entry, looked up): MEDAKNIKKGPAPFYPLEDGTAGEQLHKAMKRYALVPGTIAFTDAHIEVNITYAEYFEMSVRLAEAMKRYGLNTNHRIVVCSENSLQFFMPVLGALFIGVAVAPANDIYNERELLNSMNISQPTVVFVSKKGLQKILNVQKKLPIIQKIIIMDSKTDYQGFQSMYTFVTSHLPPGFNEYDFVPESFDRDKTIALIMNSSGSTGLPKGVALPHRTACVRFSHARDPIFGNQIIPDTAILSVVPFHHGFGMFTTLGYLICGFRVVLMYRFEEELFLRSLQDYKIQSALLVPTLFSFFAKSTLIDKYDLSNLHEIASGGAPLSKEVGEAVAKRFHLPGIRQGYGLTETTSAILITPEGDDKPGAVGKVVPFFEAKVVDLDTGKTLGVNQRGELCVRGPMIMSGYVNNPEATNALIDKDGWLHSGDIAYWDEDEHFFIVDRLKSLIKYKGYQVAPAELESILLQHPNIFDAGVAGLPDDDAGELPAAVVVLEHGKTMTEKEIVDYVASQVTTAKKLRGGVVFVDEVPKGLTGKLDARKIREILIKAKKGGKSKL
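Biochemical qHTS of compounds, final roughly 60 µM downward over six points, against 10 nM purified firefly luciferase using Km concentrations of substrates (10 uM D-luciferin, 10 uM ATP) in Tris acetate pH 7.5 buffer; luminescence output.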
SMN2 splice up = qHTS Assay for Enhancers of SMN2 Splice Variant Expression; HEK293 SMN2-luciferase splicing reporter, luminescence, 30-36 h; Potency, µM (series often up to 46.1 µM), hits mostly activators; actives 2.8% (n = 210,000); AID 1458, 2008; also: nearly all actives have a fitted effect of over 55% in size
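qHTS luciferase splicing reporter: luminescence rises when SMN2 exon 7 is included in transfected HEK293 cells. Compound exposure lasted 30-36 h at 37C, with 4.5 mM final sodium butyrate as control, followed by a ONE-Glo read.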
NPC1 prom act = qHTS Assay for NPC1 Promoter Activators. Huh7 NPC1 promoter luciferase reporter, 24 h. Potency, µM (series often up to 9.22 µM), hits mostly activators. AID 485313, 2010. actives 2.4% (n = 320,000); also: nearly all actives have a fitted effect of over 60% in size
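Luminescence from an NPC1 promoter-driven luciferase reporter in stably transfected Huh7 cells was measured after 24 h compound treatment at 37 °C, followed by 10 min ambient incubation with luciferase detection reagent.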
Rab9 promoter act = qHTS Assay for Rab9 Promoter Activators. Potency, µM (series often up to 9.22 µM), usual class: activators. Huh7 Rab9 promoter-luciferase reporter, luminescence, 24 h. actives 2.8% (n = 320,000); also: nearly all actives have a fitted effect of over 60% in size
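Using Huh7 cells stably transfected with Rab9 promoter–luciferase, compounds were incubated 24 h at 37 °C, 5% CO2; luciferase luminescence was read 10 min after reagent addition.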
ELG1 genotox = qHTS screen for small molecules that induce genotoxicity in human embryonic kidney (HEK293T) cells expressing luciferase-tagged ELG1 | actives 1.3% (n = 330,000) | HEK293T ELG1-luciferase reporter, luminescence, 16 h | Potency, µM (doses to about 46 µM), usual class: activators; also: nearly all actives have a fitted effect of over 60% in size
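ELG1-luciferase HEK293T cells, 2,000/well; compound pinned in; 16 hr, 37 °C, 5% CO2; ONE-Glo, 30 min RT; luminescence on CCD imager.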
p53 reactivator = qHTS assay for re-activators of p53 using a Luc reporter; actives 0.063% (n = 320,000); Potency, µM (series often up to 92.2 µM), most hits filed as activators; H1299 p53-A138V BP100-luciferase reporter, luminescence, 24 h; also: nearly all actives have a fitted effect of over 45% in size
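H1299 (p53-null), stable ts p53-A138V + BP100-Luc; 1000 cells/well, Opti-MEM/10% FBS; cpd 4 pt, 1:5; 24 h, 37 deg C, 5% CO2; detection reagent 10 min RT; luminescence.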
A number is an active result; . = inactive; ? = inconclusive; / = not tested or not shown; [ ] = dose if it differs, or a comment. Shown are actives, neighbours in structure and some others; about 7.3% of the full set was active somewhere. Calls follow the shape of the dose curve; as a rule, active = well fitted curve in the direction sought with a large enough effect; inconclusive = small, poorly fitted or top-dose-only effect, or another doubt; inactive = no such curve, though single readings can be large; an effect the other way counts as inactive or inconclusive.

SMILES	FLuc modulator	SMN2 splice up	NPC1 prom act	Rab9 promoter act	ELG1 genotox	p53 reactivator
COc1cccc(-c2nc(COc3ccc(Cl)cc3Cl)no2)c1	15µM	/	.	.	.	.
COc1ccccc1OCCNC(=O)CNC(=O)c1ccc2c(c1)OCO2	.	/	.	.	.	.
NC(=O)C1CCN(S(=O)(=O)c2ccc(N3CCCCS3(=O)=O)cc2)CC1	.	/	/	/	/	/
Cc1ccccc1Cn1c(SCc2ccc(C(=O)NC(C)c3ccccc3)cc2)nc2ccncc21 (stereo unspecified)	.	.	/	/	/	/
Cc1c(C(=O)N2CCc3ccccc32)oc2c1C(=O)CC(C)(C)C2	8.5µM	13µM	.	?	3.3µM	?
Cc1cccc2c1cnn2C(=O)Nc1ccccc1Cl	1.7µM	/	?	?	?	?
Cc1cccc(OCC(=O)N(Cc2cccc(Cl)c2)Cc2ccco2)c1C	.	.	/	/	/	/
Cc1cc(C)c(NC(=O)CSc2ncc(S(=O)(=O)c3ccc(C(C)(C)C)cc3)c(=O)[nH]2)c(C)c1	10.7µM	.	/	/	/	/
Brc1cccc(-c2nc(-c3ccncc3)no2)c1	7.57µM	.	3.16µM	5.01µM	?	?
COC(=O)c1ccccc1NC(=O)c1sc2nc(C)cc(C)c2c1NC(=O)c1ccccc1Cl	.	.	/	/	/	/
CCc1ccccc1-n1c(SCC(=O)Nc2ccc3c(c2)OCCO3)nc2[nH]ncc2c1=O	17µM	.	.	.	?	?
COc1cccc2cc(-c3nc4ccc(C)cc4[nH]3)c(=O)oc12	0.54µM	/	/	/	/	/
C=CCNC(=O)C1CC(=O)N(c2ccc(OCC(=O)Nc3ccccc3)cc2)C1 (stereo unspecified)	12µM	12.6µM	2.82µM	3.55µM	?	?
CCOc1cc(/C=C2/C(=N)N3C(=NC2=O)SN=C3S(=O)(=O)CC)ccc1OC(=O)c1ccco1	.	/	.	.	.	.
CC(=O)Oc1ccc2c(c1)Oc1cc(OC(C)=O)ccc1C21OC(=O)c2ccccc21	.	.	.	.	.	.
COc1cc(C(=O)N/N=c2/sc3ccccc3n2C)cc(OC)c1OC	.	.[1.84 µM]	.	.	.	.
O=C(C1COc2ccccc2O1)N1CCc2ccccc21 (stereo unspecified)	21µM	.	3.5µM	3.5µM	?	.
c1ccc(C2CSc3ccccc3N2)cc1 (stereo unspecified)	21.3µM	/	?	.	?	?
CCS(=O)(=O)c1ccc(O)c(NC(=O)COc2ccc(OC)cc2)c1	?	.	.	.	.	.
O=C(CCCn1c(=O)c2cccn2c2ccccc21)Nc1cc(C(F)(F)F)ccc1Cl	.	/	/	/	/	/
O=C(Nc1cccc([N+](=O)[O-])c1)NC1CCCCCCC1	12µM	/	2.82µM	2.51µM	.	.
COc1ccc(S(=O)(=O)c2cnc(SCC(=O)Nc3cc(F)ccc3C)[nH]c2=O)cc1Cl	9.53µM	.	/	/	/	/
O=C(Oc1ccc2c(c1)OCO2)c1ccc(F)cc1Cl	2.7µM	.	.	?	.	?
O=C(CCc1nc2ccccc2s1)Nc1ccccc1	?	.	.	.	.	.
COc1cc(/C=C(\C#N)C(=O)Nc2cccc(C(=O)O)c2)ccc1OCc1ccc(F)cc1	.	/	.	.	21µM	?
SMILES	FLuc modulator	SMN2 splice up	NPC1 prom act	Rab9 promoter act	ELG1 genotox	p53 reactivator
COc1cc(OC)c(N(C)C(=O)C2CCCN(c3ncnc4c3nc3n4CCCCC3)C2)cc1Cl (stereo unspecified)	.	/	/	/	/	/
CCc1cccc(C)c1Nc1c(-c2ccc(SC)cc2)nc2sccn12	.	.	/	/	/	/
Cc1cccc(NC(=O)c2onc3c2CCCC3)n1	0.76µM	/	0.5µM	0.4µM	0.92µM	?
Cc1ccc(-c2noc(CCC(=O)NCC3CCCO3)n2)cc1 (stereo unspecified)	.	.	.	.	.	.
CCCc1cc(C(=O)NCc2cccnc2)no1	.	.	.	.	.	.
O=C(CSc1ncnc2ccccc12)Nc1ccc2c(c1)OCO2	.	.	.	.	.	.
Cc1ccc(-c2csc(NC(=O)CSc3nc(C)cs3)n2)cc1	?	14µM	?	.	.	?
COC(=O)[C@H](CCSC)NC(=O)c1cccnc1SC	.	/	.	.	.	.
NNC(=O)c1ccc2nc(-c3ccc(Br)cc3)cn2c1	9.53µM	11.2µM	0.398µM	0.501µM	?	.
CC(C)CN1C(=O)c2ccc(NC(=O)c3ccco3)cc2C1=O	19µM	/	?	?	.	.
COc1ccc2c(CNCc3ccco3)c(C(=O)O)n(Cc3ccc(F)cc3Cl)c2c1	.	/	/	/	/	/
COc1cc(SC)ccc1C(=O)NCCc1c[nH]c2ccccc12	?	/	.	.	.	/
NC(=[SH+])N=N/C=C1/C=CC=CN1.O=S(=O)(O)O.[Fe]	/	.[9.22 µM]	/	/	/	/
C[C@@]12C[C@H](O)C3[C@H](CCC4=CC(=O)CC[C@]43C)[C@H]1CC[C@@H]2c1csc(-c2ccccc2)n1 (stereo partly specified)	/	.[9.22 µM]	/	/	/	/
CCOc1ccc(C(=O)NCCCCNC(=O)c2ccc(OCC)cc2)cc1	?	/	3.5µM	?	?	.
COc1ccc(Nc2nc(-c3cccnc3)cs2)c(OC)c1	21.3µM	/	3.55µM	?	.	.
Clc1ccc(Nc2nc(-c3cccnc3)cs2)cc1	11µM	.	.	.	?	?
Cc1cc([N+](=O)[O-])ccc1NC(=O)c1cc2ccccc2o1	?	/	?	2.5µM	.	/
CC1CCCCC1NC(=O)/C(C#N)=C/c1ccc2c(c1)OCCO2 (stereo unspecified)	?	.	.	.	.	.
Cc1ccccc1-c1nc2ccccc2[nH]1	17µM	11µM	?	?	?	?
COc1ccccc1NC(=O)Nc1nn(C)c2cccc(OC)c12	?	/	.	.	.	.
O=C(CSc1nc(NS(=O)(=O)c2ccccc2)cc(=O)[nH]1)Nc1ccc(F)cc1	.	.	.	.	.	.
Clc1ccccc1OCc1nc(-c2ccncc2)no1	11µM	13µM	2.8µM	2µM	?	?
Cc1ccc(C(=O)Nc2ccc(S(=O)(=O)Nc3cnc4ccccc4n3)cc2)cc1	27µM	/	.	.	.	.
COc1cccc(C(=O)Nc2ccc3c(c2)CCCN3C(=O)c2cccs2)c1OC	9.53µM	/	.	.	.	.
SMILES	FLuc modulator	SMN2 splice up	NPC1 prom act	Rab9 promoter act	ELG1 genotox	p53 reactivator
COc1ccc(C(=O)NOCc2ccccc2)cc1	1.9µM	/	?	?	?	.
Cc1ccc(-c2cc(C(=O)NCc3ccco3)c3ccccc3n2)s1	12µM	.	.	.	.	.
Cc1ccsc1C=Nc1ccc(O)cc1	?	.	.	.	.	.
Cc1cccc(OCC(=O)OCC(=O)Nc2sccc2C(N)=O)c1	/	/	/	/	.	.
Cn1c(CNc2ccc(Cl)cc2)nc2ccccc21	6.7µM	7.1µM	4.5µM	?	4.6µM	?
Cc1ccc2nc(-c3ccc(SCC(=O)N4CCc5ccccc54)nc3)[nH]c2c1	0.27µM	11µM	3.5µM	3.2µM	.	?
Nc1cccc(C(=O)OCC(=O)c2ccccc2)c1	1.35µM	10µM	3.16µM	3.55µM	?	?
CCC(=O)Oc1ccc(-c2nc(-c3cccnc3)no2)cc1	3.38µM	?	3.98µM	4.47µM	?	?
Oc1ccc(N=Nc2ccc3c(c2)OCCO3)c2cccnc12	6µM	.	.	.	.	?
